RORgamma inh – inhibitors of mouse ROR gamma transcriptional activity | Drosophila S2 Gal4-RORgamma UAS-luciferase reporter, 20 h | Potency, µM (top dose mostly 53.6 µM), usual class: inhibitors | P51450 | AID 2551 | hit rate 5.4% among 310,000; further: nearly all actives have a fitted effect of over 60% in size
Target sequence (P51450 whole entry, looked up, the tested form may be a part): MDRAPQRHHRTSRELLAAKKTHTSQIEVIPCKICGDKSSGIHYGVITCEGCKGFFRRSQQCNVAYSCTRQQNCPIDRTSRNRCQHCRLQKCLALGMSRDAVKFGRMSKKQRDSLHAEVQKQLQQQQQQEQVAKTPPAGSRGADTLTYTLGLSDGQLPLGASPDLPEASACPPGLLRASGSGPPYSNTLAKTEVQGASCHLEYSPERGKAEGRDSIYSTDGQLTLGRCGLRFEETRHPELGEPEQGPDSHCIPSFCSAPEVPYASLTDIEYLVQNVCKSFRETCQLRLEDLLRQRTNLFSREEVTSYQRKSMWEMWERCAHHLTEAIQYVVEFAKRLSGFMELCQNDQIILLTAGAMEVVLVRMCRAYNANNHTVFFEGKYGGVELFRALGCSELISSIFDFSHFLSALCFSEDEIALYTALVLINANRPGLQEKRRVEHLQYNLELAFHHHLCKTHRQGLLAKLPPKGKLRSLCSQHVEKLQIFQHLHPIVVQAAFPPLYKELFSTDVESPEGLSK
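A Gal4/UAS one-hybrid system in insect cells: metallothionein-promoter Gal4–ROR gamma fusion plus Photinus luciferase reporter. Copper sulfate 700 uM final, 20 hr ambient incubation, luminescent detection after 10 min with reagent.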
Epigenetic derep – derepresses silenced GFP reporter in murine cells; murine LDR cells, GFP reporter derepression, 30 h; Potency, µM (doses to about 53.9 µM), actives largely listed as activators; hit rate 0.2% among 280,000; AID 1865; further: nearly all actives have a fitted effect of over 60% in size
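Murine LDR cells carrying a silenced, genomically integrated CMV-driven GFP reporter were exposed to compound for 30 hours at 37 C. After PBS washes, GFP-positive cells (20–120 um objects) were counted by laser-scanning microplate cytometry.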
ClpP mod – qHTS Assay for Activators of ClpP | purified B. subtilis ClpP, FRET peptide cleavage, 20 min | Potency, µM (doses to about 57.5 µM) | hit rate 1.9% among 340,000; active means well fitted falling curve with a large enough effect; inconclusive means small, poorly fitted or top-dose-only effect; inactive means no such curve, though single readings can be large or run the other way; further: the source files actives as falling curves though it sought activators and does not explain the sign; nearly all actives have a fitted effect of over 65% in size
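FRET quenching reversal measured ClpP activation: 10 microg/mL B. subtilis ClpP at pH 8 with the FRET-FV decapeptide, read at 430 nm after 320 nm excitation. The 20-min minus 0-min signal was scaled between DMSO/no-enzyme wells and ADEP (5.8 microM final).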
Sfp PPTase inh – blocks B. subtilis Sfp PPTase activity. Biochemical Sfp PPTase activity, qHTS. Potency, µM, most hits filed as inhibitors. hit rate 3.5% among 310,000;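 further: the enzyme is Sfp with the accession as filed and its product quenches rhodamine fluorescence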
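After 15 min at room temperature with compound, 15 nM Sfp received 5 uM rhodamine-CoA plus 12.5 uM BHQ-2-ybbR (50 mM Hepes pH 7.6, 10 mM MgCl2). Rate came from the fluorescence difference over 30 min, ex 525/em 598 nm.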
VP16 counter – Gal4-VP16 reporter inhibition counter-screen. Drosophila S2 Gal4-VP16 UAS-luciferase, luminescence, 20 h. Potency, µM (top dose mostly 53.6 µM), hits mostly inhibitors. hit rate 3.5% among 310,000. AID 2546;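 further: Gal4-VP16 expression switched on by copper sulfate through the metallothionein promoter; nearly all actives have a fitted effect of over 50% in size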
PINK1 expr mod – modulators of PINK1 expression; PINK1 immunofluorescence, high-content cytometry, 24 h; hit rate 0.2% among 410,000; Potency, µM (doses to about 76.6 µM), hits mostly activators; AID 624263; active means well fitted activation curve with a large enough effect; inconclusive means small, poorly fitted or top-dose-only effect; cell line not stated here; further: nearly all actives have a fitted effect of over 65% in size
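PINK1 protein, normally rapidly degraded, was detected by immunofluorescence after 24 hour compound treatment of a stable cell line. Titration data (5 concentrations) came from laser-scanning cytometry, with CCCP-treated wells as controls.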
Large screens that a line does not name were inactive. In the library only some 8.1% were active in any assay of this set; here they are far more common. Unless noted, the call rests on the fitted dose curve; in most records, active means well fitted curve in the direction sought with a large enough effect; inconclusive means small, poorly fitted or top-dose-only effect, or another doubt; inactive means no such curve, though single readings can be large; an effect the other way counts as inactive or inconclusive.

Cn1ccnc1SCC(=O)Nc1cccc2ccccc12	none
COc1cccc(CNC(=O)C2CCN(C(=O)c3cnn(-c4ccccc4)c3-n3cccc3)CC2)c1	none (no result: RORgamma inh, Sfp PPTase inh, VP16 counter)
COC(=O)C1=NN[C@H](C(=O)OC(C)(C)C)[C@H]1c1ccccc1	ClpP mod 16µM
O=C(c1cnc(N2CCCCC2)c2ccccc12)N1CCN(c2ccccc2F)CC1	none (no result: RORgamma inh, Sfp PPTase inh, VP16 counter)
COc1ccc(C2Nc3ccccc3C(=O)N2c2ccc(F)cc2)cc1CSc1ccccn1 (stereo unspecified)	ClpP mod 8.9µM, PINK1 expr mod inconclusive
C(=C\c1ccccc1)/CSc1nnc(-c2ccncc2)n1Cc1ccco1	Sfp PPTase inh 50.1µM
COc1cccc(C2=NN(C(=O)c3ccco3)C(c3ccco3)C2)c1 (stereo unspecified)	Sfp PPTase inh 50µM (no result: Epigenetic derep)
Cc1ccc(OCC(=O)N/N=C/c2cccc3cccnc23)cc1	RORgamma inh 16µM, VP16 counter inconclusive (no result: Epigenetic derep)
CNC(=S)N/N=C/c1c(C(=O)OC)cnn1-c1ccc(F)cc1F	RORgamma inh 8.9µM, VP16 counter inconclusive (no result: ClpP mod)
CC1=NN(c2ccccc2)C(=O)/C1=C/C=C/c1ccccc1	RORgamma inh inconclusive, VP16 counter 18µM
COc1cccc(/C=C2\SC(=S)N(CCCC(=O)N3CCCCC3)C2=O)c1	RORgamma inh 4.5µM, VP16 counter 13µM (no result: Epigenetic derep)
COc1ccc(NC(=O)CSc2nc(-c3ccccc3)[nH]c2-c2ccccc2)cc1OC	none (no result: RORgamma inh, Sfp PPTase inh, VP16 counter)
O=C(Nc1cc(C(F)(F)F)ccc1Cl)c1ccncc1	none
COC(=O)c1ccc2c(=O)n(CCCCCC(=O)O)c(=S)[nH]c2c1	RORgamma inh 7.1µM, VP16 counter 14µM
Cc1ccc(C2=[N+]([O-])C3(CCCCC/C3=N\NC(N)=S)N(O)C2(C)C)o1 (stereo unspecified)	RORgamma inh 1.58µM, Sfp PPTase inh 70.8µM, VP16 counter 2.24µM (no result: ClpP mod, PINK1 expr mod)
Cc1ccc(CNc2nc3c([nH]2)c(=O)n(C)c(=O)n3C)cc1	ClpP mod 20µM
Nn1c(Cc2ccccc2F)n[nH]c1=S	Sfp PPTase inh inconclusive
C=CCn1c(CSc2ccc(C)cc2)n[nH]c1=S	RORgamma inh 4µM, VP16 counter 14µM (no result: Epigenetic derep)
CCCn1c(=O)c2sccc2n2c(CCCC(=O)Nc3ccc(C)c(F)c3)nnc12	none (no result: RORgamma inh, Sfp PPTase inh, VP16 counter)
COc1ccc(-c2ccc(OC)c([C@H]3[C@H]4C=CC[C@@H](C)[C@@H]4C(=O)N3Cc3ccccc3)c2)cc1	ClpP mod 25µM
Nc1c(C(=O)OCC2CCCO2)c2nc3ccccc3nc2n1C1CCCCC1 (stereo unspecified)	ClpP mod 14µM, PINK1 expr mod inconclusive
CN1CCN(C(=O)CCN2C(=O)/C(=C/c3cccc(Br)c3)SC2=S)CC1	RORgamma inh 16µM (no result: Epigenetic derep, ClpP mod)
COc1ccc(CCNC(=O)C2CCCN(c3nc4c(C)cc(C)cc4s3)C2)cc1OC (stereo unspecified)	none (no result: RORgamma inh, Sfp PPTase inh, VP16 counter)
Cc1nc(SCc2nc3ccc(Cl)cc3[nH]2)c2oc3ccccc3c2n1	none (no result: RORgamma inh, Epigenetic derep, ClpP mod, Sfp PPTase inh, VP16 counter)
CC(C)CCNC(=O)CCn1c(=O)c2cccn2c2cccnc21	none (no result: RORgamma inh, Sfp PPTase inh, VP16 counter)
COc1ccc(CCNCc2c(C(=O)O)c(C)n(Cc3cccc(Cl)c3)c2C)c(OC)c1OC	none (no result: RORgamma inh, Sfp PPTase inh, VP16 counter)
CCOc1ccc(NC(=O)Cn2c(=O)nc(-c3ccccc3)c3ccccc32)cc1	none (no result: RORgamma inh, Sfp PPTase inh, VP16 counter)
N#Cc1ccc(COc2cccc3cccnc23)cc1	RORgamma inh 10µM (no result: Epigenetic derep, ClpP mod)
N#CC1=C(N)SC(N)=C(C#N)C1c1ccnc2ccccc12	Sfp PPTase inh 16µM
Cc1ccc(C2=NOC(=O)/C2=C\C=C\c2ccccc2)cc1	RORgamma inh 14µM, ClpP mod 32µM, Sfp PPTase inh 28µM, VP16 counter inconclusive
CCc1ccc(-c2cc3c(N4CCN(c5ccccc5)CC4)nccn3n2)cc1	none (no result: RORgamma inh, Sfp PPTase inh, VP16 counter)
S=c1[nH]ncn1-c1ccccn1	RORgamma inh inconclusive, Sfp PPTase inh 22.4µM
CC(C)c1nnc(NC(=O)c2cccs2)s1	RORgamma inh inconclusive, VP16 counter inconclusive
